Laboratory results as given in PMC5540273 (PLoS ONE, 2017).

Legend:
Conditions in all cases: concentration: 1 μM,replicates: in singlicate; n = 1
ASK2 = system: T1, ASK2
T1 construct: gene MAP3K6

AURKA = system: AURKA
AURKB = system: AURKB
AURKC = system: AURKC
AXL = system: AXL
BIKE = system: T2, BIKE
T2 construct: gene BMP2K

BLK = system: BLK
BMPR1A = system: BMPR1A
BMPR1B = system: BMPR1B
BMPR2 = system: BMPR2
BMX = system: BMX
BRAF = system: BRAF
BRK = system: T3, BRK
T3 construct: gene PTK6

BRSK1 = system: BRSK1
BRSK2 = system: BRSK2
BTK = system: BTK
BUB1 = system: BUB1
CAMK1B = system: CAMK1B
CAMK1D = system: CAMK1D
CAMK1G = system: CAMK1G
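Further: KINOMEscan kinase panel screen.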

SMILES | %Inh (ASK2) [%] | %Inh (AURKA) [%] | %Inh (AURKB) [%] | %Inh (AURKC) [%] | %Inh (AXL) [%] | %Inh (BIKE) [%] | %Inh (BLK) [%] | %Inh (BMPR1A) [%] | %Inh (BMPR1B) [%] | %Inh (BMPR2) [%] | %Inh (BMX) [%] | %Inh (BRAF) [%] | %Inh (BRK) [%] | %Inh (BRSK1) [%] | %Inh (BRSK2) [%] | %Inh (BTK) [%] | %Inh (BUB1) [%] | %Inh (CAMK1B) [%] | %Inh (CAMK1D) [%] | %Inh (CAMK1G) [%]
Cc1ccc2c(-c3ccncc3)c(-c3ccc(F)cc3)nn2c1.Cl [GW461484] | 0 | 8 | 0 | 14 | 0 | 19 | 3 | 0 | 0 | 11 | 4 | 59 | 16 | 3 | 4 | 40 | 74 | 0 | 6 | 1
Cc1cc2cn[nH]c2cc1-c1cccc2c(N)c(C(N)=O)nnc12 | 95.6 | 90 | 97.3 | 79 | 15 | 75 | 91.5 | 25 | 88 | 96.5 | 83 | 33 | 20 | 54 | 48 |  | 0 | 19 | 29 | 11
C=CC(=O)Nc1cc2c(Nc3ccc(F)c(Cl)c3)ncnc2cc1OCCCN1CCOCC1 [GW781483] | 0 | 25 | 0 | 20 | 53 | 22 | 99.6 | 0 | 0 | 15 |  | 3 | 25 | 8 | 0 | 94 | 52 | 61 | 28 | 0
Cl.Cl.Nc1nc(-c2ccc3c(N)n[nH]c3c2)cc(N2CCCC(NC(=O)c3ccccc3)C2)n1 (stereo not shown) [GSK2286775] | 11 |  | 96.4 | 92.9 | 80 | 80 | 0 | 0 | 0 | 0 | 3 | 4 | 3 | 0 | 0 | 0 | 32 | 26 | 13 | 10
C[C@H]1Oc2cc(cnc2N)-c2c(nn(C)c2C#N)CN(C)C(=O)c2ccc(F)cc21 | 0 | 7 | 4 | 0 | 42 | 0 | 31 | 2 | 0 | 0 | 37 | 0 | 39 | 3 | 24 | 0 | 0 | 49 | 33 | 0
CN(C)CC(O)COc1ccc(Nc2nccc(-c3cnn4nc(N5CCOCC5)ccc34)n2)cc1 (stereo not shown) [GW767488] | 44 | 65 | 84 | 70 | 28 | 93.6 | 0 | 18 | 58 | 42 | 3 | 3 | 0 | 3 | 33 | 22 | 76 | 49 | 37 | 38
CCN(CC)CCCCNc1ncc2cc(-c3c(Cl)cccc3Cl)c(NC(=O)NC(C)(C)C)nc2n1 | 0 | 10 | 0 | 10 | 68 | 9 | 99.8 | 55 | 99.9 | 20 | 43 | 97.8 | 95.9 | 13 | 10 | 65 | 17 | 7 | 16 | 12
O=C(NCCNc1ccnc(NCc2ccc(F)cc2)n1)c1cc2ccccc2s1 [GSK1379944] | 0 | 66 | 34 | 27 | 0 | 27 | 20 | 0 | 0 | 14 | 24 | 2 | 20 | 0 | 0 | 0 | 5 | 0 | 0 | 0
